Assay results taken from PubChem BioAssay (NCATS).
Records with an inconclusive call do not appear. Active and inactive are the calls of the source. Calls come from the whole dose curve; as a rule, active = well fitted curve in the direction sought with a large enough effect; inconclusive = small, poorly fitted or top-dose-only effect, or another doubt; inactive = no such curve, though single readings can be large; an effect the other way counts as inactive or inconclusive. Where a SMILES comes first, the peptide text is derived from it.

How the values were obtained:
NIH3T3 = test: qHTS assay to identify novel small-molecules to repurpose for Merkel cell carcinoma treatment (AID 1296009); settings: MCC and control cell lines, CellTiter-Glo viability, 72 h; at 44.8 µM (top of the series) unless noted; note: nearly all actives have a fitted effect of over 60% in size
Outline: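 Cell viability, measured as CellTiter-Glo luminescence, was normalized between DMSO and no-cell wells. The cells had been exposed to 8- or 11-point compound dilutions for 72 hr at 37 degree celsius.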

C33A = test: Primary qHTS to identify gynecologic anti-cancer compounds using libraries of approved drugs and bioactive compounds (AID 1345084); settings: Gynecologic cancer cell panel viability, ATPlite luminescence, 48 h; series mostly up to 57.5 µM; note: % is set by controls: 0 for no effect and ±100 for the full control effect; nearly all actives have a fitted effect of over 55% in size
Outline: (§1)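 Five-point cytotoxicity, 48 h drug exposure at 37 C, 5% CO2, on cells seeded 16 h beforehand. ATP content read by ATPlite luminescence.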

CAOV3 = test: as above; settings: Gynecologic cancer cell panel viability, ATPlite luminescence, 48 h; series mostly up to 57.5 µM
Outline: as §1

CASKI = test: as above; settings: Gynecologic cancer cell panel viability, ATPlite luminescence, 48 h; series mostly up to 57.5 µM
Outline: as §1

Es-2 = test: as above; settings: Gynecologic cancer cell panel viability, ATPlite luminescence, 48 h; series mostly up to 57.5 µM
Outline: as §1

HeLa = test: as above; settings: Gynecologic cancer cell panel viability, ATPlite luminescence, 48 h; series mostly up to 57.5 µM
Outline: as §1

Hek293T = test: as above; settings: Gynecologic cancer cell panel viability, ATPlite luminescence, 48 h, control line for the selectivity index; series mostly up to 57.5 µM
Outline: as §1

JEG-3 = test: as above; settings: Gynecologic cancer cell panel viability, ATPlite luminescence, 48 h; series mostly up to 57.5 µM
Outline: as §1

C=C[C@H]1[C@H](O[C@@H]2O[C@H](CO)[C@@H](O)[C@H](O)[C@H]2O)OC=C(C(=O)OC)[C@H]1CC=O
inactive: outcome (NIH3T3) | Potency (C33A) | Potency (CAOV3) | outcome (CASKI) | Potency (Es-2) | Potency (HeLa) | Potency (Hek293T) | Potency (JEG-3)

Cc1ccc2[nH]c(=O)c(C3=NN(C(=O)CCC(=O)O)C(c4ccc(Br)cc4)C3)c(-c3ccccc3)c2c1 (stereo not drawn)
inactive: outcome (NIH3T3) | Potency (C33A) | Potency (CAOV3) | outcome (CASKI) | Potency (Es-2) | Potency (HeLa) | Potency (Hek293T) | Potency (JEG-3)

C=Cc1cc2oc(-c3ccc(O)c(F)c3)nc2cc1O
inactive: outcome (NIH3T3) | Potency (C33A) | Potency (CAOV3) | outcome (CASKI) | Potency (Es-2) | Potency (Hek293T) | Potency (JEG-3)

O=C(O)C(Cc1ccccc1)NC(=O)C1CCCN1 (stereo not drawn) (H-Pro-Phe-OH; configuration not given here)
inactive: outcome (NIH3T3) | Potency (C33A) | Potency (CAOV3) | outcome (CASKI) | Potency (Es-2) | Potency (HeLa) | Potency (Hek293T) | Potency (JEG-3)

COC(=O)c1ccc(OC)cc1O[C@@H]1O[C@H](CO[C@@H]2OC[C@@H](O)[C@H](O)[C@H]2O)[C@@H](O)[C@H](O)[C@H]1O
inactive: outcome (NIH3T3) inactive [at 17.4 µM] | Potency (C33A) | Potency (CAOV3) | outcome (CASKI) | Potency (Es-2) | Potency (HeLa) | Potency (Hek293T) | Potency (JEG-3)

CCC1(O)CC2c3cc(OC)c(OC)cc3CCN2CC1CC(C)C (stereo not drawn)
inactive: outcome (NIH3T3) | Potency (C33A) | Potency (CAOV3) | outcome (CASKI) | Potency (Es-2) | Potency (HeLa) | Potency (Hek293T) | Potency (JEG-3)

C[C@@H]1O[C@@H](O[C@H]2[C@@H]3C=CO[C@@H](O[C@@H]4O[C@H](CO)[C@@H](O)[C@H](O)[C@H]4O)[C@@H]3[C@@]3(CO)O[C@@H]23)[C@H](OC(=O)/C=C/c2ccc(O)cc2)[C@H](O)[C@H]1O
inactive: outcome (NIH3T3) inactive [at 17.4 µM] | Potency (C33A) | Potency (CAOV3) | outcome (CASKI) | Potency (Es-2) | Potency (HeLa) | Potency (Hek293T) | Potency (JEG-3)

COC(=O)[C@]1(C)CCC[C@@]2(C)[C@@H]3CC[C@@H]4C[C@@]3(CC[C@@H]21)C[C@H]4C(=O)O
inactive: outcome (NIH3T3) | Potency (C33A) | Potency (CAOV3) | outcome (CASKI) | Potency (Es-2) | Potency (HeLa) | Potency (Hek293T) | Potency (JEG-3)

Cc1cc(O[C@@H]2O[C@H](COC(=O)CC(=O)O)[C@@H](O)[C@H](O)[C@H]2O)c(C(C)C)cc1O
inactive: outcome (NIH3T3) inactive [at 17.4 µM] | Potency (C33A) | Potency (CAOV3) | outcome (CASKI) | Potency (Es-2) | Potency (HeLa) | Potency (Hek293T) | Potency (JEG-3)

CN1CCc2cc(Cl)c(O)cc2[C@@H](c2cccc3c2OCC3)C1
inactive: outcome (NIH3T3) | Potency (C33A) | Potency (CAOV3) | outcome (CASKI) | Potency (Es-2) | Potency (HeLa) | Potency (Hek293T) | Potency (JEG-3)

C[C@@]1(O)[C@H](O)[C@@H](CO)O[C@H]1n1cnc2c(=O)[nH]c(N)nc21
inactive: outcome (NIH3T3) | Potency (C33A) | Potency (CAOV3) | outcome (CASKI) | Potency (Es-2) | Potency (HeLa) | Potency (Hek293T) | Potency (JEG-3)

O=C(O)c1ccnc2cc(C(OCC3CCC(F)(F)CC3)c3ccccc3Cl)[nH]c12 (stereo not drawn)
inactive: outcome (NIH3T3) | Potency (C33A) | Potency (CAOV3) | outcome (CASKI) | Potency (Es-2) | Potency (Hek293T) | Potency (JEG-3)

Cc1nnc(-c2sc(NC(=O)[C@H](C(C)C)n3c(=O)[nH]c4ccccc4c3=O)nc2C)o1
inactive: outcome (NIH3T3) | Potency (C33A) | Potency (CAOV3) | outcome (CASKI) | Potency (HeLa) | Potency (Hek293T) | Potency (JEG-3)

NC(Cc1c[nH]c2ccc(O)cc12)C(=O)O (stereo not drawn)
inactive: outcome (NIH3T3) | Potency (C33A) | Potency (CAOV3) | outcome (CASKI) | Potency (Es-2) | Potency (HeLa) | Potency (Hek293T) | Potency (JEG-3)

C/C=C(\C)C(=O)OC[C@H]1O[C@@H](O[C@H]2[C@@H](O[C@H]3O[C@H](COC(=O)/C(C)=C/C)[C@@H](O)[C@H](O)[C@H]3O[C@@H]3O[C@H](CO)[C@@H](O)[C@H](OC(=O)/C(C)=C/C)[C@H]3O)O[C@H](COC(=O)/C(C)=C/C)[C@@H](O)[C@@H]2O)[C@H](O)[C@@H](O)[C@@H]1O
inactive: outcome (NIH3T3) inactive [at 9.27 µM] | activity change, negative = cytotoxicity (C33A) 12.3% [at 11.6 µM] | activity change, negative = cytotoxicity (CAOV3) 5.53% [at 11.6 µM] | activity change, negative = cytotoxicity (CASKI) -1.71% [at 11.6 µM] | activity change, negative = cytotoxicity (Es-2) 4.24% [at 11.6 µM] | activity change, negative = cytotoxicity (HeLa) -5.55% [at 11.6 µM] | activity change, negative = cytotoxicity (Hek293T) 8.78% [at 11.6 µM] | activity change, negative = cytotoxicity (JEG-3) 2.17% [at 11.6 µM]

CC(C)=CC1C[C@](C)(O)[C@@H]2[C@H]3CCC4[C@@]5(C)CC[C@H](O[C@@H]6OC[C@H](O)[C@H](O[C@@H]7O[C@H](CO[C@@H]8O[C@H](CO)[C@@H](O)[C@H](O)[C@H]8O)[C@@H](O)[C@H](O)[C@H]7O)[C@H]6O[C@@H]6O[C@@H](C)[C@H](O)[C@@H](O)[C@H]6O)C(C)(C)[C@@H]5CC[C@@]4(C)[C@@]34CO[C@@]2(C4)O1 (stereo partly drawn)
inactive: outcome (NIH3T3) inactive [at 9.27 µM] | activity change, negative = cytotoxicity (C33A) 25.2% [at 11.6 µM] | activity change, negative = cytotoxicity (CAOV3) 4.48% [at 11.6 µM] | activity change, negative = cytotoxicity (CASKI) 12.3% [at 11.6 µM] | activity change, negative = cytotoxicity (Es-2) 11.4% [at 11.6 µM] | activity change, negative = cytotoxicity (HeLa) 6.98% [at 11.6 µM] | activity change, negative = cytotoxicity (Hek293T) -1.62% [at 11.6 µM] | activity change, negative = cytotoxicity (JEG-3) 8.28% [at 11.6 µM]

C=C1CC[C@]2(C(=O)O[C@@H]3O[C@H](CO)[C@@H](O)[C@H](O)[C@H]3O)CC[C@]3(C)C(=CCC4[C@@]5(C)C[C@H](O)[C@@H](O[C@@H]6O[C@H](C(=O)O)[C@@H](O)[C@H](O)[C@H]6O)[C@](C)(C=O)C5CC[C@]43C)C2C1 (stereo partly drawn)
inactive: outcome (NIH3T3) inactive [at 9.27 µM] | activity change, negative = cytotoxicity (C33A) 1.71% [at 11.6 µM] | activity change, negative = cytotoxicity (CAOV3) -2.86% [at 11.6 µM] | activity change, negative = cytotoxicity (CASKI) -3.95% [at 11.6 µM] | activity change, negative = cytotoxicity (Es-2) 1.14% [at 11.6 µM] | activity change, negative = cytotoxicity (HeLa) 4.56% [at 11.6 µM] | activity change, negative = cytotoxicity (Hek293T) 2.33% [at 11.6 µM] | activity change, negative = cytotoxicity (JEG-3) -0.564% [at 11.6 µM]
